Most compounds without a hit are left out; they make up all but 3.4% or so of the library.
FBW7 act: human FBW7 E3 ligase activation, primary screen; AlphaScreen FBW7–phospho-cyclin E peptide binding, activator screen; actives 0.13% (n = 650,000); AID 1259310; Q969H0; normalized activity (activation), % at 26.1 µM; in the data active means normalized activity above about 1.9%;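 further: purified mutant Fbw7 with reduced substrate affinity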
TEAD-YAP inh: TEAD-YAP interaction inhibition; HEK-TIYL cells, TEAD-Gal4/YAP UAS-luciferase luminescence; inhibition, % at 9.12 µM; actives 1.4% (n = 640,000); in the data active means inhibition above about 32%;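 further: 0% = median of test compound wells and 100% = reference inhibitor wells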
GPR151 ag: activates the human receptor GPR151; PathHunter beta-arrestin GPR151 cells, luminescence; AID 1508602; Q8TDV0; actives 1% (n = 650,000); activation, % at 11.2 µM; in the data active means activation above about 4.9%;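 further: 0% = median of compound wells and 100% = cells with positive control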
Target sequence (Q8TDV0 whole entry, looked up): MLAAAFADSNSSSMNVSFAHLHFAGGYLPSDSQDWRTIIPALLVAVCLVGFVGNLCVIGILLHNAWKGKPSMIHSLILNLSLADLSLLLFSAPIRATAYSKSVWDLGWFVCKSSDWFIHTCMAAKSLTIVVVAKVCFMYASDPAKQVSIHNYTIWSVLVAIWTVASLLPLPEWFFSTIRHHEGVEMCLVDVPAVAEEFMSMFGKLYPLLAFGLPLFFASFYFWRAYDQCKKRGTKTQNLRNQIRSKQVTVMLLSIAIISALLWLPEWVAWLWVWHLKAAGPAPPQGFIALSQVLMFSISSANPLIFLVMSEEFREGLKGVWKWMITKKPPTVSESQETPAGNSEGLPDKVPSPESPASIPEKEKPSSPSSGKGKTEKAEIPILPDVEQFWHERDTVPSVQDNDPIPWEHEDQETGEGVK
MITF primary: human MITF inhibition, primary screen | O75030 | AlphaScreen MITF homodimerization, bead proximity signal | inhibition, % at 2.6 µM | actives 0.91% (n = 650,000); in the data active means inhibition above about 50%;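 further: 0% = vehicle wells with protein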
* marks the source's active call; other numbers are inactive results; ! = not confirmed by another sample.

SMILES	FBW7 act	TEAD-YAP inh	GPR151 ag	MITF primary
CC1Cc2ccccc2N1c1ncnc(N)c1[N+](=O)[O-] (stereo not drawn)	0	81*	-2	19
COC(=O)C1CCN(c2ncnc3sccc23)CC1	0	0	2	-6
O=C(O)c1ccc2c(c1)N=C(N1CCC3(CC1)OCCO3)c1ccccc1S2	0	4	2	7
Cc1ccc(/C=C/c2cc(=O)n3ccsc3n2)cc1	0	49*	-2	-8
O=c1[nH]c(SCc2ccccc2)nc2c1C1(CCCCC1)Cc1ccccc1-2	0	2	-2	17
Cn1c(CN2CCOCC2)nnc1SCC(N)=O	0	2	1	4
O=C(CN1CCN(c2ccc3c(c2)OCCO3)C1=O)NCCCn1ccnc1	0	-1	1	13
O=C(O)CCCC(=O)Nc1ccc(Cl)cn1	0	1	1	-3
CCOC(=O)c1ccc(Nc2cc(C)nc(-c3ccccc3)n2)cc1	0	40*	3	7
O=c1oc2ccc([N+](=O)[O-])cc2cc1-c1nnc(Nc2ccccc2)s1	1	-3	0	8
CCn1ncc(C2=NOC(C(=O)NCc3ccco3)C2)c1C (stereo not drawn)	0	45*	0	-20
COc1ccc(/C=N/NC(=O)c2cc([N+](=O)[O-])ccc2O)cc1	0	33*	-9	-5
Cc1nc2ccccc2nc1CN1CCC2(CC1)CC2C(=O)N(C)Cc1cscn1 (stereo not drawn)	0	7	0	16
CCN1/C(=C/c2cccc[n+]2C)Sc2ccc(OC)cc21	0	84*	0	2
COC(=O)c1cc(NC(=O)CSc2nc(N)cc(N)n2)cc(C(=O)OC)c1	0	13	0	8
CC(C)(C)c1ccc(NC(=O)Nc2ccccc2[N+](=O)[O-])cc1	0	62*	-1	11
Cc1ccc(-n2nc3c(c2NC(=O)c2ccc([N+](=O)[O-])cc2)CS(=O)(=O)C3)c(C)c1	1	4	0	11
O=C(Cc1c(F)cccc1Cl)N1CCC(c2ccncc2)CC1	0	42*	0	15
O=C(O)/C=C\C(=O)Nc1ccc(Br)cc1	0	5	1	4
CCOc1ccc(/C=C2\C(=O)ON=C2c2ccccc2)cc1	0	-5	0	6
CC(C)c1ccc2nc(NC(=O)c3ccccc3)sc2c1	0	39*	-4	2
CCNC(=O)N1CCC2(CC1)OCc1cc(F)ccc1O2	0	1	2	-11
O=C(Nc1ccc(-c2ccccc2)cc1)c1ccccn1	0	64*	-5	-9
O=C(Cc1ccccc1)Nc1ccc(N2C(=O)c3ccc4c5c(ccc(c35)C2=O)CC4)cc1	0	43*	1	-1
COc1ccc(S(=O)(=O)N(CC(=O)NCCc2ccc(OC)c(OC)c2)c2ccc(C)cc2)cc1	0	36*	-1	1
SMILES	FBW7 act	TEAD-YAP inh	GPR151 ag	MITF primary
COc1cccc(C2C3=C(NCCN=C3c3ccc(Cl)cc3)C(=O)N2c2ccccc2)c1 (stereo not drawn)	0	58*	1	6
O=C(Nc1noc2ccccc12)c1ccccc1	0	51*	-8	-10
Cc1ccc(C(=O)O/N=C(\N)c2ccc([N+](=O)[O-])cc2)cc1	0	-19	0	9
Cc1nnc(SCc2ccc(C#N)cc2)[nH]c1=O	0	-5	0	8
CC1Cc2ccccc2N1C(=O)c1ccc2c(c1)OCO2 (stereo not drawn)	0	7	0	2
COc1cccc(C(=O)Nc2ccc(-c3ccccc3)cc2)c1	0	-16	-2	-2
O=C(Cn1cnc2ccccc21)N1CCN(Cc2csc(-c3ccccc3)n2)CC1	0	46*	1	21
Cn1cnc(-c2ccnc(Nc3ccc(N4CCOCC4)cc3)c2)n1	0	15	0	2
Cn1c(SCC(=O)Nc2ccc(F)c(F)c2)nnc1-c1ccccn1	0	-13	3	3
O=[N+]([O-])c1cc2c(cc1C(O)c1nnc(-c3ccccc3)o1)OCO2 (stereo not drawn)	0	81*	0	16
NC(=O)c1ccc(NC(=O)c2ccc3ccccc3c2)cc1	1	-77	1	23
NCC(O)c1ccc(O)c(O)c1 (stereo not drawn)	0	8	0	77*!
Cc1cc(O)c(C)c(O)c1/C=N\NC(=O)CNC(=O)C(c1ccccc1)c1ccccc1	0	33*	0	17

Compound activity deposited in PubChem BioAssay by The Scripps Research Institute Molecular Screening Center.
